Assay results published in PubChem BioAssay (EPA / NIEHS).
Records with an inconclusive call do not appear. Calls of active or inactive are those of the source. The calls were made as follows: active = hit-call score of the fitted dose curve at least 0.9, where 1 is the maximum; inconclusive = response in the unintended direction; inactive = score below 0.9.

Assay: Tanguay_ZF_120hpf_AXIS_legacy: (Legacy) Oregon State University Tanguay Lab 120 Hour Post-fertilization zebrafish Assay for Body Axis Malformation (AID 2283635);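 as to AC50: potency for an increased fraction of larvae scored with body axis malformation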
In short: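 Tropical 5D wild-type zebrafish embryos, dechorionated with pronase at 4 hpf, were placed singly in wells at 6 hpf and exposed statically to test chemical (0.64% DMSO final) at 28C until 120 hpf, then scored by brightfield for body axis defects.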

Structure (SMILES) | outcome | AC50
CCc1ccc(CCOc2ccc(CC3SC(=O)NC3=O)cc2)nc1 (stereo not given) | inactive | 
OCCC(F)(F)C(F)(F)C(F)(F)C(F)(F)C(F)(F)C(F)(F)C(F)(F)C(F)(F)F | inactive | 
O=[N+]([O-])c1ccc(O)cc1 | inactive | 
CCCCC(CC)COC(=O)CCCCC(=O)OCC(CC)CCCC (stereo not given) | inactive | 
Cc1cc(CCN2CCN(c3nsc4ccccc34)CC2)cc2c1NC(=O)CC2(C)C |  | 5.38 µM (active)

Assay: Tanguay_ZF_120hpf_EYE_legacy: (Legacy) Oregon State University Tanguay Lab 120 Hour Post-fertilization zebrafish Assay for Eye Malformation (AID 2283636);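 also: binary presence or absence of eye malformation scored by brightfield in 120 hpf larvae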
In short: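 Binary brightfield scoring of eye defects at 120 hpf after static exposure from 6 hpf of single pronase-dechorionated wild-type embryos (28C, 0.64% DMSO). Non-mortality endpoints omitted where embryos died; fit vs DMSO.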

Structure (SMILES) | outcome | AC50
CN1CCN(c2ccccc2/C=C2\SCCN(c3ccc(Cl)c(Cl)c3)C2=O)CC1 | inactive | 
Oc1cccc(O)c1 | inactive | 
Oc1cc2ccccc2c2ccccc12 |  | 40 µM (active)
CC#C[C@]1(O)CC[C@H]2[C@@H]3CCC4=CC(=O)CCC4=C3[C@@H](c3ccc(N(C)C)cc3)C[C@@]21C | inactive | 
CCCCCCCC(=O)O | inactive | 
NC(=O)N1C(=O)C(C(=O)c2cc(Cl)cs2)c2cc(F)c(Cl)cc21 (stereo not given) | inactive | 
COCC(C)O (stereo not given) | inactive | 
CC1=C(/C=C/C(C)=C/C=C/C(C)=C/C(=O)O)C(C)(C)CCC1 |  | 0.0999 µM (active)
O=C(O)Cc1cc(I)c(Oc2cc(I)c(O)c(I)c2)c(I)c1 |  | 0.0114 µM (active)
COc1ccc([N+](=O)[O-])cc1N | inactive | 
NC(=O)N(O)[C@@H]1C=C[C@H](Oc2cccc(Oc3ccc(F)cc3)c2)C1 | inactive | 
OC1CCC(C2CCCCC2)CC1 (stereo not given) | inactive | 
CC(C)(C)CC(C)(C)c1ccc(O)c(-n2nc3ccccc3n2)c1 | inactive | 
CC(C)(C)c1ccc(O)c(C(C)(C)C)c1 | inactive | 
c1ccc2c(c1)Cc1ccccc1-2 | inactive | 
COC(=O)CCCCC(=O)OC | inactive | 
CCCCCCCCC(=O)O | inactive | 
c1ccc2cc3c(ccc4ccccc43)cc2c1 |  | 45.6 µM (active)
O=c1c(-c2ccc(O)cc2)coc2cc(O)ccc12 | inactive | 
Nc1cccc2c(N)cccc12 | inactive | 
CCCOC(=O)c1ccc(O)cc1 | inactive | 
CC[C@H](c1ccc(O)cc1)[C@@H](CC)c1ccc(O)cc1 | inactive | 
CC(C)(C)c1cc(C(C)(C)C)c(O)c(C(C)(C)C)c1 | inactive | 
CCC(C)(C)C1CCC(O)CC1 (stereo not given) | inactive | 
CCc1ccc(CCOc2ccc(CC3SC(=O)NC3=O)cc2)nc1 (stereo not given) | inactive | 
O=[N+]([O-])c1ccc(O)cc1 | inactive | 
CCCCC(CC)COC(=O)CCCCC(=O)OCC(CC)CCCC (stereo not given) | inactive | 
Cc1cc(CCN2CCN(c3nsc4ccccc34)CC2)cc2c1NC(=O)CC2(C)C |  | 3.05 µM (active)

Assay: Tanguay_ZF_120hpf_SNOU_legacy: (Legacy) Oregon State University Tanguay Lab 120 Hour Post-fertilization zebrafish Assay for Snout Malformation (AID 2283637)
In short: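 Binary snout-malformation call at 120 hpf in wild-type 5D embryos, chorion removed by pronase, under static exposure from 6 hpf at 28C (0.64% DMSO). Embryos dying by 24 or 120 hpf excluded.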

Structure (SMILES) | outcome | AC50
CN1CCN(c2ccccc2/C=C2\SCCN(c3ccc(Cl)c(Cl)c3)C2=O)CC1 | inactive | 
Oc1cccc(O)c1 | inactive | 
Oc1cc2ccccc2c2ccccc12 |  | 14.3 µM (active)
CC#C[C@]1(O)CC[C@H]2[C@@H]3CCC4=CC(=O)CCC4=C3[C@@H](c3ccc(N(C)C)cc3)C[C@@]21C | inactive | 
CCCCCCCC(=O)O | inactive | 
NC(=O)N1C(=O)C(C(=O)c2cc(Cl)cs2)c2cc(F)c(Cl)cc21 (stereo not given) | inactive | 
COCC(C)O (stereo not given) | inactive | 
CC1=C(/C=C/C(C)=C/C=C/C(C)=C/C(=O)O)C(C)(C)CCC1 |  | 0.183 µM (active)
O=C(O)Cc1cc(I)c(Oc2cc(I)c(O)c(I)c2)c(I)c1 |  | 0.00601 µM (active)
COc1ccc([N+](=O)[O-])cc1N | inactive | 
NC(=O)N(O)[C@@H]1C=C[C@H](Oc2cccc(Oc3ccc(F)cc3)c2)C1 | inactive | 
OC1CCC(C2CCCCC2)CC1 (stereo not given) | inactive | 
CC(C)(C)CC(C)(C)c1ccc(O)c(-n2nc3ccccc3n2)c1 | inactive | 
CC(C)(C)c1ccc(O)c(C(C)(C)C)c1 | inactive | 
c1ccc2c(c1)Cc1ccccc1-2 | inactive | 
COC(=O)CCCCC(=O)OC | inactive | 
CCCCCCCCC(=O)O | inactive | 
c1ccc2cc3c(ccc4ccccc43)cc2c1 |  | 46.5 µM (active)
O=c1c(-c2ccc(O)cc2)coc2cc(O)ccc12 | inactive | 
Nc1cccc2c(N)cccc12 | inactive | 
CCCOC(=O)c1ccc(O)cc1 |  | 39.3 µM (active)
CC[C@H](c1ccc(O)cc1)[C@@H](CC)c1ccc(O)cc1 | inactive | 
CC(C)(C)c1cc(C(C)(C)C)c(O)c(C(C)(C)C)c1 | inactive | 
CCC(C)(C)C1CCC(O)CC1 (stereo not given) | inactive | 
CCc1ccc(CCOc2ccc(CC3SC(=O)NC3=O)cc2)nc1 (stereo not given) | inactive | 
OCCC(F)(F)C(F)(F)C(F)(F)C(F)(F)C(F)(F)C(F)(F)C(F)(F)C(F)(F)F | inactive | 
O=[N+]([O-])c1ccc(O)cc1 | inactive | 
CCCCC(CC)COC(=O)CCCCC(=O)OCC(CC)CCCC (stereo not given) | inactive | 
Cc1cc(CCN2CCN(c3nsc4ccccc34)CC2)cc2c1NC(=O)CC2(C)C |  | 3.18 µM (active)

Assay: Tanguay_ZF_120hpf_JAW_legacy: (Legacy) Oregon State University Tanguay Lab 120 Hour Post-fertilization zebrafish Assay for Jaw Malformation (AID 2283638);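 as to AC50: active means more embryos with jaw malformation than DMSO controls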
In short: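 Tropical 5D wild-type embryos, dechorionated with pronase at 4 hpf, were placed singly per well at 6 hpf and statically exposed at 28C until 120 hpf (0.64% DMSO final). Jaw malformation scored as present/absent by brightfield microscopy at 120 hpf, analyzed relative to DMSO.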

Structure (SMILES) | outcome | AC50
CN1CCN(c2ccccc2/C=C2\SCCN(c3ccc(Cl)c(Cl)c3)C2=O)CC1 | inactive | 
Oc1cccc(O)c1 | inactive | 
Oc1cc2ccccc2c2ccccc12 |  | 9.87 µM (active)
CC#C[C@]1(O)CC[C@H]2[C@@H]3CCC4=CC(=O)CCC4=C3[C@@H](c3ccc(N(C)C)cc3)C[C@@]21C | inactive | 
CCCCCCCC(=O)O | inactive | 
NC(=O)N1C(=O)C(C(=O)c2cc(Cl)cs2)c2cc(F)c(Cl)cc21 (stereo not given) | inactive | 
COCC(C)O (stereo not given) | inactive | 
CC1=C(/C=C/C(C)=C/C=C/C(C)=C/C(=O)O)C(C)(C)CCC1 |  | 0.144 µM (active)
O=C(O)Cc1cc(I)c(Oc2cc(I)c(O)c(I)c2)c(I)c1 |  | 0.00848 µM (active)
COc1ccc([N+](=O)[O-])cc1N | inactive | 
NC(=O)N(O)[C@@H]1C=C[C@H](Oc2cccc(Oc3ccc(F)cc3)c2)C1 | inactive | 
OC1CCC(C2CCCCC2)CC1 (stereo not given) | inactive | 
CC(C)(C)CC(C)(C)c1ccc(O)c(-n2nc3ccccc3n2)c1 | inactive | 
CC(C)(C)c1ccc(O)c(C(C)(C)C)c1 | inactive | 
c1ccc2c(c1)Cc1ccccc1-2 | inactive | 
COC(=O)CCCCC(=O)OC | inactive | 
CCCCCCCCC(=O)O | inactive | 
c1ccc2cc3c(ccc4ccccc43)cc2c1 |  | 49.1 µM (active)
O=c1c(-c2ccc(O)cc2)coc2cc(O)ccc12 | inactive | 
Nc1cccc2c(N)cccc12 | inactive | 
CCCOC(=O)c1ccc(O)cc1 |  | 10 µM (active)
CC[C@H](c1ccc(O)cc1)[C@@H](CC)c1ccc(O)cc1 | inactive | 
CC(C)(C)c1cc(C(C)(C)C)c(O)c(C(C)(C)C)c1 | inactive | 
CCC(C)(C)C1CCC(O)CC1 (stereo not given) | inactive | 
CCc1ccc(CCOc2ccc(CC3SC(=O)NC3=O)cc2)nc1 (stereo not given) | inactive | 
O=[N+]([O-])c1ccc(O)cc1 | inactive | 
CCCCC(CC)COC(=O)CCCCC(=O)OCC(CC)CCCC (stereo not given) | inactive | 
Cc1cc(CCN2CCN(c3nsc4ccccc34)CC2)cc2c1NC(=O)CC2(C)C |  | 3.26 µM (active)
